High-throughput results (PubChem)
Rows were chosen to be rich in hits. Some 3.2% of all compounds tested hit in one or more screens of this group.
AmpC no deterg – blocks E. coli AmpC beta-lactamase in detergent-free assay. P00811. AmpC nitrocefin hydrolysis, absorbance 480 nm, 0.0001% Triton. actives 0.52% (n = 330,000). Potency, µM (highest dose often 57.1 µM), for the others: at the highest dose activity change, negative = inhibition, actives largely listed as inhibitors;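 also: plate controls were no compound for no effect and no enzyme for full effect; nearly all actives have a fitted effect of over 20% in size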
Target sequence (P00811 whole entry, looked up): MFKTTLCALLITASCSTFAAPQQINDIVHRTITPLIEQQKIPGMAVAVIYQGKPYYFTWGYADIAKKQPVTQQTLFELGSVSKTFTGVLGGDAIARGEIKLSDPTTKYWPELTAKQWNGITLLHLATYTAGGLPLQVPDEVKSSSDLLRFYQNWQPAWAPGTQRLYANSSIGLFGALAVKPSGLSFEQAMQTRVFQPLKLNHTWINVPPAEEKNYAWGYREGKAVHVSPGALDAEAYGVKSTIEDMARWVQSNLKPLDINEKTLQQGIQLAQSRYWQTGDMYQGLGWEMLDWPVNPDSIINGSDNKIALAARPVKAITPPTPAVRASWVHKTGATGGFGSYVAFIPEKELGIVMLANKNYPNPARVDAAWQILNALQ
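AmpC (5.3 nM in the dispensed reagent) in 20 mM phosphate pH 7.0 with 0.01% (detergent screen) or 0.0001% Triton X-100 was preincubated with compounds for 15 min at room temperature. Nitrocefin was then added from an 800 uM solution, and hydrolysis was followed at 480 nm.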
AmpC detergent – blocks E. coli AmpC beta-lactamase in detergent assay; P00811; AmpC hydrolysis of nitrocefin, absorbance 480 nm, 0.01% Triton; Potency, µM (top dose mostly 114 µM), for the others: at the highest dose activity change, negative = inhibition, most hits filed as inhibitors; actives 0.041% (n = 370,000); AID 485294;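 also: 0% = no-compound wells and -100% = no-enzyme wells; nearly all actives have a fitted effect of over 25% in size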
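20 mM phosphate pH 7.0 + 0.01% (detergent screen) or 0.0001% Triton X-100; 5.3 nM AmpC reagent; cpd preinc 15 min RT; nitrocefin (800 uM stock) to start; A480 q20 s × 4 min; Activity was normalised to no-enzyme and no-compound control wells.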
Sm TGR block – S. mansoni TGR enzyme inhibition | Q962Y6 | purified TGR, DTNB reduction, TNB absorbance 405 nm | Potency, µM (top dose mostly 114 µM), without a hit: at the top dose activity change, negative = inhibition, usual class: inhibitors | actives 3% (n = 360,000); also: nearly all actives have a fitted effect of over 60% in size
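First, TGR (20 nM dispensed) and NADPH were mixed with compound. Second, a 15 min room-temperature incubation followed. Third, further NADPH and then DTNB were added to start the reaction. Finally, TNB absorbance was monitored kinetically.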
AMA1-RON2 inh – disrupts binding of P. falciparum AMA1 to RON2; AlphaScreen AMA1-biotinylated RON2 peptide binding; Potency, µM (highest dose often 58.2 µM), without a hit: at the highest dose activity change, negative = inhibition, hits mostly inhibitors; actives 0.2% (n = 360,000); AID 720542;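 also: 0% = vehicle wells and -100% = peptide control; nearly all actives have a fitted effect of over 45% in size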
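AMA1 (3D7) with his tag at 25 nM final met compounds first, then biotinylated RON2 peptide at 25 nM; detection used donor plus acceptor beads, 10 µg/mL apiece, read by AlphaScreen after 30 min at room temperature.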
RE007 growth inh – less growth of the S. pombe RE007 Vpr strain. AID 651644. S. pombe RE007 Vpr strain, BacTiter-Glo ATP luminescence, 24 h. actives 0.21% (n = 360,000). Potency, µM (highest dose often 92.2 µM), without a hit: at the top dose activity change, negative = less growth, actives largely listed as inhibitors; active = well fitted falling curve with a large enough effect; inconclusive = small, poorly fitted or top-dose-only effect; inactive = no such curve, though single readings can be large or run the other way; also: nearly all actives have a fitted effect of over 50% in size
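Fission yeast strain RE007, carrying one chromosomally integrated HIV-1 vpr copy, was seeded at OD 0.01 in PMG+AL medium with 23 nL pinned compound. After 24 h at 30 °C and 99% humidity, viability was read by BacTiter-Glo luminescence.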
The depositor's hits bear a star; ? = inconclusive; nt = not tested or not shown; ! = a repeat was not active. Unless noted, calls follow the shape of the dose curve; as a rule, active = well fitted curve in the direction sought with a large enough effect; inconclusive = small, poorly fitted or top-dose-only effect, or another doubt; inactive = no such curve, though single readings can be large; an effect the other way counts as inactive or inconclusive. Unless noted, % is scaled to controls: 0 for no effect and ±100 for the full control effect; potency is read from the fitted curve at half-maximal effect.

SMILES	AmpC no deterg	AmpC detergent	Sm TGR block	AMA1-RON2 inh	RE007 growth inh
CCS(=O)(=O)c1nc(S(=O)(=O)c2ccc(Cl)cc2)c(N2CCOCC2)s1	19%	-1%	22µM*	0%	-2%
Cc1cc(S(=O)(=O)N2CCCC2)ccc1OCC(=O)NCc1ccco1	-4%	1%	40µM*	-5%	-4%
CCc1nc2c(cnn2-c2ccc(Cl)cc2)c(=O)n1-c1ccc(OC)c(Cl)c1	nt	2%	4%	nt	nt
CC[n+]1c(/C=C2\C=C(C)CC(C)(C)C2)sc2ccccc21	16%	-8%	14µM*	?	-14%
COc1ccc(/C=N/NC(=O)c2ccccc2O)cc1Cn1cc([N+](=O)[O-])cn1	6.3µM*	-5%	1%	57%	25%
COC(=O)C(C(=O)OC)c1ccccc1NC(=O)OCc1ccccc1	nt	nt	nt	3%	3%
Cc1ccccc1NC(=O)c1c(C)oc2ccc(O)c(CN3CCOCC3)c12	nt	-2%	0%	nt	nt
O=C(Nc1ccccc1)C1Cc2ccccc2CN1C(=O)c1ccco1 (centres undefined)	-28%	0%	40µM*	9%	19%
Cc1cc(CN2CCCC(CNC(=O)c3ccc(F)cc3)C2)cc(C)c1O (centres undefined)	-37%	1%	35µM*	0%	10%
CC(=O)Nc1cc([As](=O)(O)O)ccc1O	-37%	-11%	7.1µM*	0%	-5%
CCc1ccccc1Nc1cc(C(=O)NCCCN(C)C2CCCCC2)c2ccccc2n1	nt	3%	?	nt	nt
C[c-]1[c-](C)[c-](C)[c-](C)[c-]1C.[Fe].c1cc2nccc(N3CCCC3)[c-]2c1 (centres undefined)	9%	-7%	3.2µM*!	?	-16%
COc1ccccc1CNC(=O)c1ccc(CS(=O)(=O)c2ccccc2OC)o1	5%	4%	?	-3%	-14%
O=C(Nc1ccccc1)Nc1ccc(Oc2ncnc3cc(Cl)ccc23)nc1	32%	4%	8%	-14%	1%
O=C(NCc1nc2ccccc2[nH]1)c1c(F)cccc1F	nt	-3%	9%	nt	nt
O=C(CSc1ccc(Cl)cc1)Nc1nnc(-c2cccc([N+](=O)[O-])c2)s1	-16%	?	45µM*	40%	9%
COc1ccccc1N1C(=O)[C@@H]2[C@H](C1=O)[C@H](C(=O)c1ccc(OC(C)=O)cc1)N1N=CC=C[C@@H]21	72%	-6%	16µM*	-2%	1%
CCOC(=O)C1CCC(CN(Cc2ccc(Cl)cc2)S(=O)(=O)c2ccc(Br)cc2)CC1 (centres undefined)	nt	0%	3%	nt	nt
O=C(C1=C[C@H](c2csc3ccccc23)C[C@H](OCCCCO)O1)N1CCN(Cc2ccccc2)CC1	243%	1%	18µM*	-20%	-12%
O=C(NCc1cccnc1)c1nn(-c2ccc(F)cc2)nc1CO	nt	-1%	-2%	nt	nt
Cc1cn2c(=O)cc(COC(=O)c3cccc(NC(=O)c4ccccc4C)c3)nc2s1	nt	2%	5%	nt	nt
CCOc1cc(S(=O)(=O)NCCc2c(C)[nH]c3ccc(C)cc23)ccc1Br	nt	5%	4%	nt	nt
COc1ccc(-n2nc3c(N4CCCC(C(=O)NCc5cccc(F)c5)C4)nnc(C)c3c2C)cc1 (centres undefined)	nt	0%	-10%	nt	nt
Cc1oc(-c2ccc(Cl)cc2)nc1CS(=O)CC(=O)NC(C)c1ccccc1 (centres undefined)	138%	-3%	8.9µM*	-4%	-1%
Cc1cccc(N2CCN(CCNC(=O)C3COc4ccccc4C3)CC2)c1C (centres undefined)	nt	-2%	3%	nt	nt
SMILES	AmpC no deterg	AmpC detergent	Sm TGR block	AMA1-RON2 inh	RE007 growth inh
CC(=O)c1cccc(NC(=O)COC(=O)c2ccc(S(C)(=O)=O)c([N+](=O)[O-])c2)c1	5%	0%	3.2µM*	19%	-23%
O=[N+]([O-])c1ccc(S(=O)Cc2ccccc2)c([N+](=O)[O-])c1 (centres undefined)	nt	nt	nt	-2%	5.6µM*
CNC(=O)Oc1cccc(-c2cn3cc(OC(=O)NC)ccc3n2)c1	-28%	-12%	-19%	10%	?
COC(=O)C1=C(O)/C(=C\c2cc(C)n(-c3ccccc3C)c2C)N=C1C	-29%	-3%	25µM*	7%	-4%
O=C(C1=C(O)C(=O)N(CCN2CCOCC2)C1c1ccc(Cl)cc1)c1cc2ccccc2o1 (centres undefined)	13%	-1%	28µM*	4%	1%
COC(=O)CSc1nc2nc(-c3cccs3)cc(C(F)(F)F)c2c(=O)[nH]1	-11%	-9%	-26%	-8%	-11%
COc1ccc(OC)c(NC(=O)c2c(NCc3ccc(N(C)C)cc3)sc3c2CCCC3)c1	nt	7%	22µM*	nt	nt
CCN(CC)S(=O)(=O)c1ccc(OCC(=O)NCc2ccco2)cc1	9%	7%	22µM*	-12%	0%
CCOC(=O)CN1CC23C=CC(O2)C(C(=O)Nc2ccc4c(c2)OCO4)C3C1=O (centres undefined)	-29%	?	-8%	6%	-2%
CN1C(=O)CC(Nc2cccc3cccc(N)c23)C1=O (centres undefined)	8%	8%	32µM*	11%	-26%
CCNC(=O)O/N=C1\CCCCC1c1ccc([N+](=O)[O-])cc1[N+](=O)[O-] (centres undefined)	-25%	-5%	13µM*	0%	-11%
CC1CCCCC1NC(=O)NC(=O)CCl (centres undefined)	1%	20%	14µM*	0%	-5%
CCOc1ccccc1NC(=O)c1c(C)cc(C)nc1SCC(=O)c1cccc(OC)c1	nt	-1%	0%	nt	nt
Cc1ccc(CNC(=O)Cn2ccn(-c3ccc(C)c(C)c3)c(=O)c2=O)cc1	nt	24%	-5%	nt	nt
CC1(C)CC(=O)C2=C(C1)OC(N)=C(C#N)C2c1ccc[nH]1 (centres undefined)	31%	-4%	18µM*	-3%	-5%
Cc1cccc(NC(=O)C(Cc2ccccc2)NS(=O)(=O)c2ccc3c(c2)c(=O)n(C)c(=O)n3C)c1 (centres undefined)	nt	13%	-4%	nt	nt
O=C1CC(c2nnc(Cc3ccccc3Cl)o2)CN1c1ccccc1 (centres undefined)	nt	-1%	2%	nt	nt
O=C1CSC(c2cn(-c3ccccc3)nc2-c2cc3ccccc3o2)N1Cc1ccccc1 (centres undefined)	-16%	?	-11%	-6%	4%
c1ccc(CNc2nc3c(-c4ccccc4)nnn3c3ccccc23)cc1	nt	9%	-1%	nt	nt
O=C(O)c1nn(-c2ccccc2-c2n[nH]c(=O)[nH]c2=O)c(=O)[nH]c1=O	-1%	-10%	11µM*	nt	nt
